# Reference: PubChem BioAssay
# Calls of active or inactive are those of the source. Unless noted, no rule for the calls is given here.
# Legend:
# [1] = kinase inhibitors against Plasmodium liver-stage infection, cell-based, known kinase inhibitor set, luminescence, hepatoma host viability (AID 624392); conditions: Plasmodium liver stage in hepatoma cells, luciferase luminescence, concentration not given here; liver cell % of control: measured here: host liver cell viability; parasite % of control: stronger effect = lower value;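 also: infected cells incubated roughly two days before readout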
# [2] = modulators of glucocorticoid suppression of NF-kB, cell-based, luciferase, IL-1B stimulus, dexamethasone (AID 624486); conditions: NF-kB luciferase reporter, IL-1B + dexamethasone, luminescence; percent of negative control (+Dex): actives lie on both sides, concentration not given here; z-score: measured here: IL-1B alone, no Dex;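 as to percent of negative control (+Dex): 100% = mean signal of vehicle control wells on the plate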
# [3] = kinase inhibitors altering Pseudomonas killing of worms, whole organism (AID 651566);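 also: tested at 14 µM; sign flipped so higher z means a lower ratio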; conditions: C. elegans killed by P. aeruginosa, survival ratio
# [4] = activators of macrophage pro-inflammatory response, cell-based, murine, luminescence (AID 652131); conditions: murine macrophage pro-inflammatory reporter, stronger effect = higher value
# [5] = biological target: Cellular tumor antigen p53 (Homo sapiens) (UniProt P04637); assay: kinase inhibitors altering GFP-p53 stability in HPV16-positive cells, imaging, known kinase inhibitor set, EGFP/DsRed ratio (AID 1053116); conditions: stronger effect = higher value; EGFP object count: measured here: GFP-p53 positive objects count;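 also: cells exposed to compounds for 24 h at 37 °C before reading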
# [6] = IRF3 reporter activation in THP-1 macrophages, cell-based, PMA-stimulated THP-1, luminescence (AID 1053176); conditions: PMA-differentiated THP-1, IRF3 reporter luminescence; stronger effect = higher value
# [7] = survival rescue of mitochondrial mutant cells in low glucose, primary screen, MELAS cybrids, Rieske KO mouse fibroblasts, CellTiter-Glo (AID 1508586;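 active = mean z-score across replicates of 1.96 or higher in either the MELAS or the Rieske mutant cell line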;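 also: z relative to plate mean and SD of compound and empty wells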)
# [8] = MELAS cybrid survival, CellTiter-Glo 48 h, stronger effect = higher value
# [9] = Rieske KO mouse fibroblast survival, CellTiter-Glo 72 h
# Chain of Cellular tumor antigen p53 (Homo sapiens) (P04637 whole entry, looked up): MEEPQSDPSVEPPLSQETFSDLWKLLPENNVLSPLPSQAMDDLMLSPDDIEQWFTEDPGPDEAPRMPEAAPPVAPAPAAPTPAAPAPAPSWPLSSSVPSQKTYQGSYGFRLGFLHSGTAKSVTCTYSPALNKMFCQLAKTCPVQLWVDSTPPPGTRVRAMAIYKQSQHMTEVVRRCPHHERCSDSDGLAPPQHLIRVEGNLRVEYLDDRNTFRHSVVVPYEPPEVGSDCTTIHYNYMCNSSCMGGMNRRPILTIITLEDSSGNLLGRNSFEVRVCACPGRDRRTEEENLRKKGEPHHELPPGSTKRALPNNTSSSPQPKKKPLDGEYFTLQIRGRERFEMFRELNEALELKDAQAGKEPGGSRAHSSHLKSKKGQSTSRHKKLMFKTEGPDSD
SMILES,liver cell % of control [1] [%],parasite % of control [1],percent of negative control (+Dex) [2],z-score [2],z-score [3],z-score [4],EGFP object count [5],EGFP/DsRed ratio [5],fraction signal [6],"z-score [7, 8]","z-score [7, 9]"
Fc1cccc(COc2ccc(Nc3ncnc4sc(-c5cccs5)cc34)cc2Cl)c1,71.8,60.1% (inactive),92% (inactive),0.005,0.99 (inactive),-0.373 (inactive),5,0.0533 (inactive),-0.0045 (inactive),-0.00271 (inactive),-0.496
Fc1ccc(-c2nn3ncccc3c2-c2ccnc(Nc3ccc4c(c3)OCCO4)n2)cc1,90.5,13.9% (inactive),100% (inactive),-1.27,-0.41 (inactive),-0.769 (inactive),3,0.08 (inactive),-0.003 (inactive),-0.754 (inactive),-0.424
CCc1nn2ncccc2c1-c1ccnc(NC2CC2)n1,131,61.2% (inactive),102% (inactive),-0.225,0.555 (inactive),-0.174 (inactive),3.5,0.117 (inactive),0.007 (inactive),-0.448 (inactive),-0.208
COc1cc2ncn(-c3cc(OCc4ccccc4C(F)(F)F)c(C(=O)N(C)C)s3)c2cc1OC,104,116% (inactive),89.5% (inactive),-0.475,0.535 (inactive),0 (inactive),8.5,0.396 (inactive),-0.002 (inactive),0.0168 (inactive),-0.0859
CCc1cccc(CC)c1/C=C/c1cncc(C(=O)NC)c1,170,99.3% (inactive),81% (inactive),-0.295,-0.265 (inactive),0.127 (inactive),4.5,0.156 (inactive),-0.0125 (inactive),1.32 (inactive),-0.269
